# Out of some 320,000 compounds screened, about 2,100 (0.66%) were called active.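 How the source made its calls: active means inhibition above the mean inhibition of all tested compounds plus 3 SD, set per campaign (cut at about 40% in these data); inactive means the rest.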 What follows is part of a selection rich in actives, with near analogues and random picks from the rest.
# Biological target: Induced myeloid leukemia cell differentiation protein Mcl-1 (Homo sapiens) (UniProt Q07820)
# Test: MCL1-BIM peptide interaction disruptors – biochemical, fluorescence polarization, primary screen (AID 2057);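 further: 0% = DMSO wells and 100% = unlabeled Bim-BH3 peptide control; higher means more loss of mP so more displacement of Bim peptide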
# Details: GST-MCL1 / FITC-Bim-BH3 fluorescence polarization; at 10.9 µM; stronger effect = higher value
# Sequence of Induced myeloid leukemia cell differentiation protein Mcl-1 (Homo sapiens) (Q07820 whole entry, looked up): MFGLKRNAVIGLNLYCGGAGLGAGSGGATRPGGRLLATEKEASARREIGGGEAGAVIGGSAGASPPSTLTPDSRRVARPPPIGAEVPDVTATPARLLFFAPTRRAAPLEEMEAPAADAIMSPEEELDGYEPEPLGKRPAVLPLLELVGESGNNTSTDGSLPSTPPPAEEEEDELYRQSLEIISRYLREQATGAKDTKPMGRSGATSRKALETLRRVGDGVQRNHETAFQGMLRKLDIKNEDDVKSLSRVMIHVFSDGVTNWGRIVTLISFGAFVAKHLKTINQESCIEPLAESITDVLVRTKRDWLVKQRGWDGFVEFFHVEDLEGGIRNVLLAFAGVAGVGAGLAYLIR
row,SMILES,inhibition
1,Cc1ccnc(NC(=O)c2ccoc2C)c1,42.1% (active)
2,CCOC(=O)c1ccccc1CN1C(=O)c2ccccc2S1(=O)=O,3.41% (inactive)
3,Cc1ccc(NC(=S)NC(=O)c2ccc(-c3ccccc3)cc2)cc1,4.74% (inactive)
4,CS(=O)(=O)Nc1ccccc1N=C(c1ccccc1)c1ccccc1,-1.05% (inactive)
5,CC(NCc1nc2ccccc2n1C)C12CC3CC(CC(C3)C1)C2 (stereo not drawn),-2.96% (inactive)
6,N/C(=N\S(=O)(=O)c1cc(C(F)(F)F)cc(C(F)(F)F)c1)c1cccs1,5.69% (inactive)
7,Cc1c(C)c(C)c2[nH]c(=S)[nH]c2c1C,-26% (inactive)
8,CCOc1ccccc1NC(=S)N1CCN(c2cccc(C)c2C)CC1,4.81% (inactive)
9,CN(C(=O)COC(=O)CNC(=O)C12CC3CC(CC(C3)C1)C2)c1ccccc1,-5.29% (inactive)
10,COc1ccc(N2CC(C(=O)N[C@@H](C)C(=O)N3CCCCC3)CC2=O)cc1 (stereo partly drawn),3.6% (inactive)
11,CNC(=O)c1cccc2nc3ccccc3nc12,2.56% (inactive)
12,CCc1nnc(SCc2cccc(F)c2)nc1CC,0.71% (inactive)
13,COC(=O)C1CCN(C(=O)c2cc(=O)[nH]c3ccccc23)CC1,-5.36% (inactive)
14,CCCOc1ccc(C2c3c(oc4cc(C)c(C)cc4c3=O)C(=O)N2CCCN2CCOCC2)cc1 (stereo not drawn),14.2% (inactive)
15,Cc1cccc[n+]1CC(=O)c1ccccc1,9.96% (inactive)
16,Fc1ccc(CNc2nc3ccccc3n3nnnc23)cc1,60.1% (active)
17,CCSc1nc2sc3c(c2c(=O)[nH]1)CC(C)(C)OC3,7.1% (inactive)
18,COc1ccc(Nc2ccc([N+](=O)[O-])cn2)cn1,48.7% (active)
19,CN1c2ccc(C=O)c3c(C=O)ccc(c23)N(C)C1(C)C,167% (active)
20,O=C(OCc1cc(Cl)ccc1OC(F)F)c1cccnc1,-0.26% (inactive)
21,O=C(CCc1c[nH]c2ccccc12)NCCOc1ccccc1,0.99% (inactive)
22,C=CCOc1cccc(C2C(C(=O)c3ccc(C)o3)=C(O)C(=O)N2c2nnc(C)s2)c1 (stereo not drawn),81.2% (active)
23,COc1ccc(/C(N)=N/OC(=O)CCCc2ccccc2)cc1,-1.09% (inactive)
24,O=C(NCCc1ccccc1)C1CC1,3.41% (inactive)

row,SMILES,inhibition
1,COC(=O)c1ccc2c(c1)S(=O)(=O)NC(=NCCCN1CCOCC1)S2,-0.08% (inactive)
2,Cc1cc(Cl)ccc1NNC(=O)c1snnc1C,6.52% (inactive)
3,Cc1ccsc1C(=O)NCCc1ccco1,7.13% (inactive)
4,Cc1cc(N2C(=O)C(O)=C(C(=O)c3ccc(C)o3)C2c2ccc(OCc3ccccc3)cc2)no1 (stereo not drawn),10.4% (inactive)
5,Nc1ccc(C(=O)OCC(=O)NC2CCCc3ccccc32)cc1[N+](=O)[O-] (stereo not drawn),-14.1% (inactive)
6,O=C1c2ccccc2C(=O)c2c1cccc2N1CCN(C/C=C/c2ccccc2)CC1,13.8% (inactive)
7,COc1ccc2nc(SCc3ccccc3)nc(C)c2c1,1.99% (inactive)
8,C/C=C\C=C\C(=O)N1CC2(CC(c3cccc(NC(=O)/C(C)=C\C)c3)=NO2)C[C@H]1C(N)=O (stereo partly drawn),0% (inactive)
9,CC(=O)N(CC(O)CO)c1c(I)c(C(=O)NCC(O)CO)c(I)c(C(=O)NCC(O)CO)c1I (stereo not drawn),-0.91% (inactive)
10,CC1(C)Cc2c(C#N)c(SCc3nc4ccccc4[nH]3)nc(N3CCOCC3)c2CO1,3.45% (inactive)
11,C=CCc1cccc(/C=N/NC(=O)COc2ccc(-n3cnnn3)cc2)c1O,11.2% (inactive)
12,O=C(OCC(=O)N1CCOCC1)c1ccc2ccccc2c1,-1.12% (inactive)
13,COc1ccc(C2C=C(c3ccc(Br)cc3)Nc3nc(NS(C)(=O)=O)nn32)cc1 (stereo not drawn),175% (active)
14,Cc1c(-c2ccccc2)nc(N)c(C#N)c1-c1cccs1,4.53% (inactive)
15,O=c1[nH]c(=S)[nH]c2[nH]c(=S)[nH]c12,92.7% (active)
16,O=C(Cn1c(NCCO)nc2ccccc21)c1ccc(Cl)cc1Cl,-2.09% (inactive)
17,COc1cc([C@H](Cc2ccccc2)NC(C)=O)oc(=O)c1,59.4% (active)
18,COc1cccc(Nc2ncccc2C(=O)O)c1,1.4% (inactive)
19,Cc1ccc(C(=O)Nc2ccc3c(c2)OCO3)cc1S(=O)(=O)N1CCCCC1,7.58% (inactive)
20,CCn1c(SCc2cc(=O)n3ccsc3n2)nc2ccccc21,8.95% (inactive)
21,CC1CCN(C(=O)c2ccc(S(=O)(=O)Cc3cc(F)ccc3F)c([N+](=O)[O-])c2)CC1,6.72% (inactive)
22,Cc1cc2ccccc2n1CCNC(=O)COc1ccc2ccccc2c1,2.6% (inactive)
23,COc1ccc(O)c(/C=N/N=C/c2cccc([N+](=O)[O-])c2)c1,3.97% (inactive)
24,CN1CCc2nc(SC(C(=O)O)c3ccccc3)c(C#N)c(-c3cccs3)c2C1 (stereo not drawn),45.7% (active)

row,SMILES,inhibition
1,Cc1cc(C)n2nc(C(=O)N(C)C(c3ccccc3)c3ccccc3)nc2n1,-7.96% (inactive)
2,COc1ccccc1N1CC(C(=O)NCCN2C(=O)S/C(=C\c3cccnc3)C2=O)CC1=O (stereo not drawn),14.4% (inactive)
3,CC1CC(=O)N(CC(=O)Nc2cccc(Cl)c2)c2ccccc2S1(=O)=O (stereo not drawn),-4.67% (inactive)
4,COc1ccc(OC)c(NC(=O)CN(C)CCOc2ccc(Br)cc2)c1,-19.6% (inactive)
5,Cc1ccc(S(=O)(=O)Nc2nc3ccccc3nc2N2CCc3ccccc3C2)cc1,12.7% (inactive)
6,Cc1cc(NC(=O)CSc2nc3c(cc2C#N)CCCCC3)no1,2.25% (inactive)
7,COCCCNC(=O)CNC(=S)N(Cc1cc(OC)c(OC)c(OC)c1)C1CCCC1,-4.92% (inactive)
8,Clc1ccccc1CSc1nnc(-c2ccco2)c(-c2ccco2)n1,79.9% (active)
9,C=CCOc1cccc(C2C(C(=O)c3ccc(C)o3)=C(O)C(=O)N2CCCn2ccnc2)c1 (stereo not drawn),-4.11% (inactive)
10,Cc1cc(OCc2cc(C(=O)NCc3cc(C(C)C)no3)no2)cc(C)c1Cl,6.88% (inactive)
11,O=C1c2ccccc2C(=O)c2c1cccc2N1CCN(CCO)CC1,60.6% (active)
12,COCCn1c(SCC(=O)Nc2nc(C)cs2)nnc1C(C)C,-2.37% (inactive)
13,O=C(Cc1ccc(-n2c(=O)c3sccc3n(Cc3ccc(F)cc3)c2=O)cc1)NCc1ccco1,-2.64% (inactive)
14,CC1=NN(C(C)C)C(=O)C1,-2.13% (inactive)
15,CCNc1nc(N)nc(-c2cc(Cl)ccc2OC)n1,-1.8% (inactive)
16,N/C(=N\OC(=O)CCc1ccccc1)c1ccc(Cl)cc1,64.4% (active)
17,CCCN1CC=C2C(C#N)=C(N)C(C#N)(C#N)C(c3cc(OC)ccc3OC)C2C1 (stereo not drawn),68.3% (active)
18,Cc1cc2oc3ccc(NCCC4CCCN4C)cc3c(=O)c2cc1C (stereo not drawn),41.8% (active)
19,O=C(OCC1OC(Oc2ccc(O)cc2)C(O)C(O)C1O)c1ccccc1 (stereo not drawn),-1.58% (inactive)
20,COc1ccccc1NC(=O)COC(=O)Cc1ccc(S(=O)(=O)N2CCCCC2)s1,-0.05% (inactive)
21,COc1ccc2oc(=O)c(C(=O)NCc3ccccn3)cc2c1,0.27% (inactive)
22,CC(=O)c1ccc(NC(=O)CCc2nnc3ccc(NCc4ccco4)nn23)cc1,2.1% (inactive)
23,Cc1sc(NC(=S)NC(=O)c2cccs2)nc1-c1ccc(CC(C)C)cc1,-5.44% (inactive)
24,COC(=O)c1ccc(SCc2ccccc2)nc1,11.2% (inactive)

row,SMILES,inhibition
1,COc1ccc2ccccc2c1CNCc1ccccn1,4.21% (inactive)
2,CCCSC(=S)NC1CCS(=O)(=O)C1 (stereo not drawn),2.09% (inactive)
3,CC(C)(CNC(=O)Cc1ccc(Cl)cc1Cl)N1CCOCC1,4.7% (inactive)
4,COCCn1c(N)c(NCc2ccccc2)c(=O)[nH]c1=O,73.5% (active)
5,CCCC(C(=O)OCCN(CC)CC)(c1ccccc1)c1ccccc1,-3.08% (inactive)
6,Cc1nc2cc(S(=O)(=O)C(F)(F)F)ccc2s1,-1.41% (inactive)
7,Nc1cc(N2CCCCCC2)c2nonc2c1[N+](=O)[O-],48% (active)
8,Cc1cc(C)n2nc(C(=O)Oc3ccc4c(c3)OCO4)nc2n1,3.36% (inactive)
9,N#CC1=C(N)C(C#N)(C#N)[C@H](c2ccsc2)[C@H]2COCC=C12,32.7% (inactive)
10,Cc1ccc(C(O)P(=O)(OC(C)C)c2ccc(N(C)C)cc2)cc1 (stereo not drawn),-0.54% (inactive)
11,CC(=O)Nc1ccc(Nc2cc(C)nc(Nc3ccc(NC(C)=O)cc3)n2)cc1,-11.2% (inactive)
12,Cc1ccc(C(=O)COC(=O)CCCC(=O)NC2CCCCC2)cc1[N+](=O)[O-],-0.81% (inactive)
13,CC12CCC(C(=O)N(c3cccc(Cl)c3)C1=O)C2(C)C (stereo not drawn),4.99% (inactive)
14,CCOC(=O)c1ccc(NC(=O)Cn2cnc3cc(C)c(C)cc32)cc1,5.35% (inactive)
15,COc1ccc(-c2nc(CS(=O)CC(=O)NCc3ccccc3)c(C)o2)cc1OC (stereo not drawn),9.71% (inactive)
16,CCOC(=O)c1ccc[n+](CC(=O)Nc2ccccc2OC(F)F)c1,-5.72% (inactive)
17,COc1ccc(CN2CC(C(=O)NC3CCCCC3)CC2=O)cc1 (stereo not drawn),1.62% (inactive)
18,CCN(CC(=O)NCc1cccs1)c1nnnn1-c1ccccc1,3.16% (inactive)
19,CCCc1nc2c(c(=O)c3ccccc3n2C)c(=O)n1C1CCCCCC1,-7.58% (inactive)
20,COc1ccc(/C=N/NC(=O)c2ccncc2)cc1CN1CCCc2ccccc21,9.1% (inactive)
21,C=CCOC(=O)C1=C(C)N=C2SCCC(=O)N2C1/C=C/c1ccccc1OC (stereo not drawn),-0.33% (inactive)
